The whole screen tested about 290,000 compounds, of which about 27,000 (9.3%) were called active. The sample as a whole holds a higher share of actives than the screen did. Values without a mark were called inactive. No stated cut-off is given here; in the data, active means inhibition mostly above about 28% (no sharp cut-off); inactive means mostly below about 43%.

In general, inhibition refers to the relative decrease from the control value, in per cent.

This experiment is described as follows: A qHTS for Small Molecule Inhibitors of Shiga Toxin. Further: 0% is about no effect. Conditions: Vero cells, Shiga toxin protein synthesis inhibition reporter; at 38.7 µM, hits give high values. (In qHTS, concentration-response curves come from the screen itself.)
Turning to `Cc1ccc(CNC(=O)c2ccc(CS(=O)Cc3cccc(Cl)c3)o2)cc1` (stereo unspecified), the inhibition was -5.59%.

As to `Cc1cc(-c2ccc(C)c(S(=O)(=O)NCCCN(Cc3ccccc3)C(C)C)c2)on1`, the inhibition is -6.03%.

As for `Cc1ccc(N2C(=O)CC(NCc3ccc4c(c3)OCO4)C2=O)cc1Cl` (stereo unspecified), the inhibition is 110% (active).

In the case of `CCC(C)Cn1c(O)cc2nn(-c3nc4ccccc4s3)c(=O)c-2c1C` (stereo unspecified), the inhibition was 29.1%.

On to `CCC(C)(C)NC(=O)C(c1ccc(O)cc1)N(Cc1ccco1)C(=O)CCC(=O)Nc1ccccn1` (stereo unspecified), for which the inhibition is -12.1%.

In the case of `Cc1nn(C(C)C(=O)N2CCOCC2)c(=O)c2nn(-c3ccccc3)c(C)c12` (stereo unspecified), the inhibition was -9.86%.

`O=C1c2ccccc2C(=O)N1CCOc1ccc(F)cc1`: the inhibition was 90.8% (active).

As to `CC(CCc1ccccc1)NC(=O)COC(=O)c1ccc(F)cc1` (stereo unspecified), the inhibition is -4.73%.

Regarding `Cc1ccccc1OC/C(O)=C(\C#N)c1nc2ccccc2[nH]1`, the inhibition is -10.2%.

Consider `O=C(Nc1cc(C(F)(F)F)ccc1Cl)c1cc(C2CC2)on1`, for which the inhibition is -4.26%.

In the case of `Cc1ccc(CN(CC(=O)NC2CCCCC2)C(=O)c2csnn2)cc1`, the inhibition was -2.02%.

As to `Cc1cccc(-c2nc(Nc3ccc(O)cc3)c3ccccc3n2)c1`, the inhibition was -1.6%.

`COc1ccc(N2CCN(C(=O)CSc3ncnc4c3cnn4-c3ccc(OC)cc3)CC2)cc1`: the inhibition was -9.91%.

On to `Cc1cccc(OCC(=O)NCC(=O)N/N=C/c2ccc(N(C)C)cc2)c1`, for which the inhibition was -12.5%.

For the molecule `O=C(Nc1ccncc1)Nc1ccc(F)cc1`, the inhibition was 30.2%.

In the case of `COc1cc(/C=N\NC(=O)C2C(=O)NCC2c2ccccc2)cc(OC)c1O` (stereo unspecified), the inhibition is -11.2%.

As to `O=C(O)c1ccc(N/N=C/c2ccc3ncccc3c2)cc1`, the inhibition is 45.9% (active).

Consider `O=C(NNC(=O)C(O)c1ccccc1)NC1CCCCC1` (stereo unspecified), for which the inhibition was -13.5%.

On to `Cn1cc([N+](=O)[O-])c(C(=O)Nc2cnn(Cc3ccc(F)cc3)c2)n1`, for which the inhibition is 7.88%.

As for `CCn1cc(C(=O)NCC(=O)NC(C)(C)CO)c(=O)c2cc3c(cc21)OCO3`, the inhibition is -1.71%.

`CC(=O)N(C)c1ccc(NC(=O)Nc2cccc3ccccc23)cc1`: the inhibition was 77.5% (active).

For `CC1CCN(S(=O)(=O)c2nnc(NC(=O)COc3ccccc3F)s2)CC1`, the inhibition was 2.6%.

`N/C(=N\OC(=O)COc1ccc([N+](=O)[O-])cc1)c1ccc(Br)cc1`: the inhibition is 2.73%.

With `OCCCNc1nccc(-c2cc(Nc3cccc(Cl)c3)ncn2)n1`, the inhibition is 51.3% (active).

In the case of `O=C(CCC(=O)c1cccs1)NC1CCCCCC1`, the inhibition is 29.7%.

`CS(=O)(=O)c1sc2nc(-c3ccccc3)cc(-c3ccccc3)c2c1N`: the inhibition was -3.26%.

In the case of `CC(C)c1ccc(-c2noc(C3CCCN(S(C)(=O)=O)C3)n2)cc1` (stereo unspecified), the inhibition was 64.2% (active).

With `O=C(Cc1ccc([N+](=O)[O-])cc1)Nc1ccc(C(=O)N2CCOCC2)cc1`, the inhibition is 7.91%.

As for `CCCCCCC(O)(CCN1CCCCC1)c1ccccc1` (stereo unspecified), the inhibition is -7.11%.

For `O=C1NC(c2ccncc2)Nc2sc3c(c21)CCCC3` (stereo unspecified), the inhibition was 64.1% (active).

For `CCCC(=O)N1CCC(CCC(=O)NC2CC2)CC1`, the inhibition was 14.8%.

As to `COC(=O)c1sc(NC(=S)NC(=O)c2ccc(C)cc2)nc1C`, the inhibition is 38.9%.

Consider `CCOc1cccc(-n2nnnc2-c2ccc(OC)cc2)c1`, for which the inhibition was 0.378%.

Regarding `Cc1cc(NC(=O)c2ccc(F)cc2)ccc1NC(=O)c1ccco1`, the inhibition was 39.7%.

For the molecule `COc1ccc(/C=N/n2nnnc2N)cc1OC`, the inhibition was -3.85%.

Regarding `CCc1nc2nc(C)c(NS(=O)(=O)c3ccc4c(c3)CCCC4)c(=O)n2[nH]1`, the inhibition is -6.5%.

For `Cc1cc2ncn(CCCCOc3ccccc3)c2cc1C`, the inhibition is -3.93%.

As for `COc1ccc(OC)c(NC(=O)CN(C)CCOc2ccc(Br)cc2)c1`, the inhibition was -23.8%.

Turning to `O=C(O)c1ccccc1C(=O)Nc1ccccc1[N+](=O)[O-]`, the inhibition was 0.458%.

As to `CN1CCN(CCNC(=O)Nc2ccccc2[N+](=O)[O-])CC1`, the inhibition is 24.3%.

With `COc1ccc(Cc2n[nH]c(=S)n2NC(=O)Nc2ccc(C)cc2)cc1`, the inhibition is 63.4% (active).

In the case of `O=C(NCc1ccncc1)C(=O)NCC1OCCN1S(=O)(=O)c1ccc(Br)cc1` (stereo unspecified), the inhibition is -17%.

As for `CC1(C)Cc2cccc(OCC(=O)NCc3ccccc3)c2O1`, the inhibition was 21.1%.

Consider `CC(C)(C)OC(=O)NC(Cc1ccccc1)C(=O)NC(CSC1CCCCO1)C(=O)NN` (stereo unspecified), for which the inhibition was -14.3%.

For `O=C(NCc1ccccn1)c1cc(-c2ccccc2Cl)on1`, the inhibition is 162% (active).

Turning to `C[C@H](NC(=O)C1CC(=O)N(c2ccc3c(c2)OCO3)C1)C(=O)NCc1ccco1` (stereo partly specified), the inhibition was -4.62%.

As to `N#Cc1cc([N+](=O)[O-])ccc1NCC1CCCO1` (stereo unspecified), the inhibition is -5.89%.

As for `COc1ccc(N2CCN(C(=O)CN3C(=O)COc4ccccc43)CC2)cc1`, the inhibition is 23.1%.

With `Cc1c(C)c(C)c(S(=O)(=O)N2CCC3(CC2)OCCO3)c(C)c1C`, the inhibition was -4.05%.

Take `O=C(CSCC(=O)Nc1cccc([N+](=O)[O-])c1)Nc1ccccc1`: the inhibition was 7.24%.

With `Cc1ccc(-n2cc3ccc([N+](=O)[O-])cc3n2)cc1`, the inhibition is 57.1% (active).

As to `Cc1nc2cc(-c3ccc(F)cc3)nn2c(N2CCOCC2)c1C`, the inhibition was 62.6%.

As to `C=CCN(C(=O)Cn1ncc2c1-c1cc(C)ccc1OC2)c1ccccc1`, the inhibition is -10.9%.

On to `O=c1[nH]cnc(O)c1C(c1ccc(F)cc1)c1c(O)nc[nH]c1=O`, for which the inhibition is 8.92%.

Regarding `CCc1ccc(CNC(=O)C2CCN(c3nnc(C)c4c(C)n(-c5ccc(C)cc5)nc34)CC2)cc1`, the inhibition was -5.47%.

With `CCc1nn(CCCC(=O)NC(C)c2ccccc2)c(=O)c2cc3occc3n12` (stereo unspecified), the inhibition was 11.1%.

On to `O=C(c1ccc(Cl)cc1)n1cnc2ccccc21`, for which the inhibition is -4.02%.

For `O=C(COc1ccc(-n2cnnn2)cc1)Nc1ccccc1Cl`, the inhibition is -8.42%.

On to `Brc1ccc(C2CC(c3ccccc3)=Nc3ccccc3N2)cc1` (stereo unspecified), for which the inhibition is 105% (active).

Regarding `O=C1N=C(N2CCOCC2)S/C1=C\C=C/c1ccccc1`, the inhibition was 66.1% (active).

Consider `CC(=O)N1c2ccc(S(=O)(=O)N(C)CC(=O)N(C)Cc3ccccc3)cc2CC1C` (stereo unspecified), for which the inhibition is -1.97%.

These data come from PubChem BioAssay AID2315 (National Center for Advancing Translational Sciences (NCATS), 2010).
